SMILES strings stand for the structures. Records with an inconclusive call do not appear. Activity calls are given as the source filed them. The calls were made as follows: active = hit-call score of the fitted dose curve at least 0.9, where 1 is the maximum; inconclusive = response in the unintended direction; inactive = score below 0.9.

As usually defined, the AC50 is the midpoint of the concentration-response curve, whichever way the signal moves.

Peroxisome proliferator-activated receptor gamma (Homo sapiens), sequence (P37231 whole entry, looked up): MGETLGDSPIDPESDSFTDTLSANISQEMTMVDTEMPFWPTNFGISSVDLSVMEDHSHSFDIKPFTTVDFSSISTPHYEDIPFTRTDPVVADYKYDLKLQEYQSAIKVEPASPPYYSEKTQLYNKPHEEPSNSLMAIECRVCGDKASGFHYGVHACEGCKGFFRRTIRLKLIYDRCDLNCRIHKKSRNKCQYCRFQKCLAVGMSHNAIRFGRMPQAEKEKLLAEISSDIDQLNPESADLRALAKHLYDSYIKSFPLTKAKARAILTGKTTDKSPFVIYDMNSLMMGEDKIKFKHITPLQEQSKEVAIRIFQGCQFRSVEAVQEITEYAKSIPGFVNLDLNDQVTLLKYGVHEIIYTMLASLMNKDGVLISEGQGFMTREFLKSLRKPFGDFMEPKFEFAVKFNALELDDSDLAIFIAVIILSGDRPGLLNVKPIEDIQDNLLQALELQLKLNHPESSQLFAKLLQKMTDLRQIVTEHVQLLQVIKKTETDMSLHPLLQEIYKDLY

This assay addresses Peroxisome proliferator-activated receptor gamma (Homo sapiens) (UniProt P37231). In words: ATG_PPARg_TRANS: Attagene TRANS-FACTORIAL HepG2 Assay for human Peroxisome Proliferator-activated Receptor-gamma (PPARg) (AID 2283007). As for the experimental part: ATG_TRANS is a cell-based, multiplexed-readout assay that uses HepG2, a human liver cell line, with measurements taken at 24 hours after chemical dosing in a 24-well plate.ATG_PPARg_TRANS is one of 30 assay component(s) measured or calculated from the ATG_TRANS assay. It is designed to make measurements of mRNA induction, a form of inducible reporter, as detected with fluorescence intensity signals by Reverse transcription polymerase chain reaction (RT-PCR) and Capillary electrophoresis technology.Data from the assay component ATG_PPARg_TRANS was analyzed into 1 assay endpoint. This assay endpoint, ATG_PPARg_TRANS, was analyzed in the positive analysis fitting direction relative to DMSO as the negative control and baseline of activity. Using a type of inducible reporter, measures of mRNA for gain-of-signal activity can be used to understand the reporter gene at the transcription factor-level as they relate to the gene PPARG. Furthermore, this assay endpoint can be referred to as a primary readout, because this assay has produced multiple assay endpoints where this one serves a reporter gene function. To generalize the intended target to other relatable targets, this assay endpoint is annotated to the nuclear receptor intended target family, where the subfamily is non-steroidal.
Human liver HepG2 cells are transiently transfected with multiple reporter transcription units (MRTUs) in 6-well plates using FuGene 6 reagent (Roche; 3 ml FuGene/1 mg DNA). The MRTU constructs are regulated by a cis-regulating element (promoter). […] A major difference between the CIS and TRANS system is that in CIS activities of endogenous TFs are measured, whereas the TRANS assay evaluates changes in activities of exogenous, chimeric NR-Gal4 proteins. […] At the end of 24 hour incubation, total RNA was isolated using TriZol reagent (Invitrogen). The isolated RNA is then reverse-transcribed using oligo(dT) primer and Mo-MLV reverse transcriptase (Invitrogen) with DNAse I (Ambion) treatment for 30 min. The one-tenth of the produced cDNA was amplified by PCR using Taq DNA polymerase (Invitrogen) and two reporter sequence-specific primers. The PCR products were fluorescently labeled by primer extension with 6-arboxyfluorescein (6-FAM) 5'-labeled reporter sequence-specific primer (2 min at 95 C, 20 s at 68 C and 10 min at 72 C) and these products were digested with 5U of HpaI (New England Biolabs) for 2h at 37 C. The fragments were purified using Qiaquick PCR columns (Qiagen), analyzed on an ABI 3130xL genetic analyzer (Applied Biosystems) with peak positions identified by using a set of X-rhodamine (ROX)-labeled MapMarker1000 molecular weight standards (BioVentures). The raw capillary electrophoresis data was processed using Attagraph software (Attagene).
As to `CC(C)=CCCC(C)=CC=O`, the AC50 was 21 µM (active).

For `O=c1[nH]c2ccc(S(=O)CCN3CCC(Cc4ccc(F)cc4)CC3)cc2o1` (stereo not given), the concentration at half-maximal activity (AC50) was 7.65 µM (active).

Take `O=C(O)c1cccc(Oc2ccccc2)c1`: the AC50 was 59.8 µM (active).

As for `CC[C@H]1CC[C@H](NCc2cc3c(cc2OC)[C@H]2C[C@H]2C(=O)N3C)[C@H](c2ccccc2)N1`, the molecule was called inactive.

Take `CC(C)c1cccc(C(C)C)c1N1C(=O)c2ccc(O)cc2C1=O`: the molecule was called inactive.

With `CCCC(=O)OCC`, the molecule was classed as inactive.

For the molecule `O=C(CCCCCCCCc1cccnc1)N1CCC(C=C(c2ccccc2)c2ccccc2)CC1`, the half-maximal activity concentration (AC50) is 1.41 µM (active).

Turning to `CN(C)c1ccc(Cc2ccc(N(C)C)cc2)cc1`, the half-maximal activity concentration (AC50) is 23.1 µM (active).

For `COc1ccc2sc(C(=O)Nc3nnn[nH]3)c(OC(C)C)c2c1`, the half-maximal activity concentration (AC50) is 22.9 µM (active).

Regarding `CCCN(C1CCN(C(=O)C2CCNCC2)CC1)[C@@H]1CCc2ccc(OC)cc2C1`, the half-maximal activity concentration (AC50) is 100 µM (active).

In the case of `COC(=O)c1c(Cl)c(Cl)c(C(=O)OC)c(Cl)c1Cl`, the AC50 is 35.9 µM (active).

`COc1cccc(-c2ccc(/C=C\CN3CCCCCC3)cc2Cl)c1`: the result was inactive.

Turning to `CCOC(=O)COc1ccc2c(c1)CC(NCC(O)c1cccc(Cl)c1)CC2` (stereo not given), the half-maximal activity concentration (AC50) is 21.7 µM (active).

Turning to `CNCc1ccc(NC(=O)c2c[nH]c3c2C(=O)CCC3)cc1`, the outcome was inactive.

Take `CC(C)CCO`: the molecule was classed as inactive.

As to `Cn1cnc([N+](=O)[O-])c1Sc1ncnc2nc[nH]c12`, the AC50 is 39.9 µM (active).

In the case of `C=CCCCCCCCCC(=O)O`, the AC50 was 69.1 µM (active).

Turning to `CCCCCCCCCCCCCCCO`, the molecule was called inactive.

Turning to `CCOC(=O)c1ccc(C2CCC(NC[C@H](O)COc3ccc(O)c(NS(C)(=O)=O)c3)CC2)cc1` (stereo not given in full), the call was inactive.

Regarding `Cc1c(-c2cccnc2)c2ccccc2n1CCCCC(=O)O`, the concentration at half-maximal activity (AC50) is 22.4 µM (active).

As for `O=C(NS(=O)(=O)/C=C/c1ccccc1)c1ccc(F)cc1Cl`, the concentration at half-maximal activity (AC50) is 22.3 µM (active).

With `CCn1nc(Cc2ccccc2)cc1C1CCN(C[C@H]2C[C@H](N(C)[C@@H](C(=O)O)C(C)C)C[C@@H]2c2cccc(F)c2)CC1`, the result was inactive.

Regarding `CC(C)=CCC/C(C)=C\CO`, the AC50 was 36.5 µM (active).

On to `C1N2CN3CN1CN(C2)C3`, for which the call was inactive.

As to `Clc1nc(Cl)c(Cl)c(Cl)c1Cl`, the AC50 is 3.02 µM (active).

Turning to `O=P(OC(CCl)CCl)(OC(CCl)CCl)OC(CCl)CCl`, the call was inactive.

On to `CCCCCCCCO`, for which the molecule was called inactive.

Regarding `Oc1ccc2c(c1)-c1ccccc1C2`, the molecule was classed as inactive.

As for `COCCOCCOCCOC`, the result was inactive.

For the molecule `CCC(C)(C)C(=O)O[C@H]1C[C@@H](C)C=C2C=C[C@H](C)[C@H](CC[C@@H]3C[C@@H](O)CC(=O)O3)[C@H]21`, the molecule was classed as inactive.

Regarding `CCOCCOCCOCCO`, the call was inactive.

As to `CCCCCCCCCCCCc1ccccc1`, the call was inactive.

Consider `O=C(O)c1cc(N=Nc2ccc(S(=O)(=O)Nc3ccccn3)cc2)ccc1O`, for which the half-maximal activity concentration (AC50) is 57.4 µM (active).

Take `CCc1cc(SCc2sc(-c3ccc(C(F)(F)F)cc3)nc2CN2CCN(c3ccc(OC)cc3)CC2)ccc1OCC(=O)O`: the AC50 is 0.0352 µM (active).

For the molecule `CCNc1ccccc1`, the molecule was called inactive.

As to `CCCCCCc1ccc(O)cc1O`, the half-maximal activity concentration (AC50) is 31.2 µM (active).

Take `O=C(OC[C@H]1O[C@@H](OC(=O)c2cc(O)c(O)c(OC(=O)c3cc(O)c(O)c(O)c3)c2)[C@H](OC(=O)c2cc(O)c(O)c(OC(=O)c3cc(O)c(O)c(O)c3)c2)[C@@H](OC(=O)c2cc(O)c(O)c(OC(=O)c3cc(O)c(O)c(O)c3)c2)[C@@H]1OC(=O)c1cc(O)c(O)c(OC(=O)c2cc(O)c(O)c(O)c2)c1)c1cc(O)c(O)c(OC(=O)c2cc(O)c(O)c(O)c2)c1`: the molecule was called inactive.

For the molecule `O=C(O)CCN(C1(C(=O)NO)CCCC1)S(=O)(=O)c1ccc(Oc2ccc(F)cc2)cc1`, the result was inactive.

For the molecule `CC(C)=CCC/C(C)=C/CO`, the AC50 was 63.6 µM (active).

Regarding `O=C1CCC(N2C(=O)c3ccccc3C2=O)C(=O)N1` (stereo not given), the molecule was called inactive.

The values are drawn from PubChem BioAssay (EPA / NIEHS).
